# BAZ2B block = BAZ2B (human) inhibition. AlphaScreen BAZ2B-H3K14Ac peptide displacement. Potency, µM (highest dose often 114 µM), hits mostly inhibitors. 360,000 compounds, 4.4% hits. AID 504333; note: nearly all actives have a fitted effect of over 60% in size
#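 BAZ2B 50 nM plus b-H3(5-23)K14Ac 50 nM, PBS pH 7.4/0.01% Tween-20, 30 min RT; compound added (max 110 uM), 30 min RT; streptavidin donor/Ni-chelate acceptor beads 10 ug/mL final, 20 min dark; AlphaScreen read.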
# G9a inh = inhibitors of human histone lysine methyltransferase G9a; AID 504332; Potency, µM (series often up to 102 µM), most hits filed as inhibitors; 350,000 compounds, 8.8% hits; Q96KQ7; G9a H3K9 monomethylation, AlphaScreen, 2 h; note: nearly all actives have a fitted effect of over 75% in size
#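 Signal arises when biotinylated H3K9 peptide, once monomethylated, bridges streptavidin donor and antibody-captured acceptor beads. Enzyme at 20 nM was preincubated 15 min with test compounds; peptide 500 nM and SAM 20 uM then reacted for 2 h.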
# VDR inhibitor = blocks the human vitamin D receptor; P11473; VDR-SRC2-3 peptide fluorescence polarization, 2 h; Potency, µM, actives largely listed as inhibitors; 400,000 compounds, 0.93% hits
# Target sequence (P11473 whole entry, looked up): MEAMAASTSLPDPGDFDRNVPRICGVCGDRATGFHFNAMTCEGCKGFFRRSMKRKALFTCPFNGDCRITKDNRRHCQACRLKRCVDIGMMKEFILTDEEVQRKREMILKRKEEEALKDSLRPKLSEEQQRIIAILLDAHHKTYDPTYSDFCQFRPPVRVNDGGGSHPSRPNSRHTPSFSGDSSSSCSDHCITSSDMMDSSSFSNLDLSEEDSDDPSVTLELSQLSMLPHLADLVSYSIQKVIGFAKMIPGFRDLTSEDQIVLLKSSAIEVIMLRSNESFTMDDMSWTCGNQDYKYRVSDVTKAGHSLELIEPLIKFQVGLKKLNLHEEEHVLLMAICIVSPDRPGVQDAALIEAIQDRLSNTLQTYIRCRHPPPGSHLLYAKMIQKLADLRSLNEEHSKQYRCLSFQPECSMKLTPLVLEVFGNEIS
#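 Compounds are added to VDR with labelled SRC2-3 coactivator peptide and held 2 h at room temperature. Inhibition of the VDR–peptide interaction is then read as a change in fluorescence polarization.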
# PLK1 PBD inh = PLK1 (human) polo-box domain binding inhibition; P53350; Plk1 PBD binding of FITC phosphopeptide, fluorescence polarization; Potency, µM, actives largely listed as inhibitors; 360,000 compounds, 2.8% hits; AID 720504; note: series mostly up to about 57 µM; nearly all actives have a fitted effect of over 65% in size
# JMJD2A Tudor inh = blocks the human JMJD2A Tudor domain; AlphaScreen JMJD2A-Tudor / H3K4me3 peptide binding; AID 504339; Potency, µM (doses to about 114 µM), hits mostly inhibitors; 390,000 compounds, 4.4% hits; note: nearly all actives have a fitted effect of over 50% in size
# HP1b binding inh = HP1-beta chromodomain-methylated histone interaction inhibition; AlphaScreen HP1-beta / biotin-H3K9me3 peptide binding; Potency, µM (doses to about 114 µM), usual class: inhibitors; 390,000 compounds, 0.56% hits; AID 540317; note: nearly all actives have a fitted effect of over 70% in size
# Target sequence (P83916 whole entry, looked up): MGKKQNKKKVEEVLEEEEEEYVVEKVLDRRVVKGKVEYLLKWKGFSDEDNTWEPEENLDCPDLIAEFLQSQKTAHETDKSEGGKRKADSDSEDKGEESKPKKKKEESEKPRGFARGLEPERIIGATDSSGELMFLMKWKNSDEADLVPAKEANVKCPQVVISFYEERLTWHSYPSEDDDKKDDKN
#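 Compound inhibition of the preformed complex between 50 nM HP1-beta and 50 nM biotinylated H3K9me3 peptide was read by AlphaScreen. Buffer was PBS pH 7.4 with 0.01% Tween-20. Incubations ran 30 min at room temperature, with 10 ug/mL donor/acceptor beads.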
# Hits are given with their value; – = inactive; ? = inconclusive; · = not tested or not shown; [ ] = remark or other dose. In the library only some 11% were active in any assay of this set; here they are far more common. Calls come from the whole dose curve; as a rule, active = well fitted curve in the direction sought with a large enough effect; inconclusive = small, poorly fitted or top-dose-only effect, or another doubt; inactive = no such curve, though single readings can be large; an effect the other way counts as inactive or inconclusive.
SMILES,BAZ2B block,G9a inh,VDR inhibitor,PLK1 PBD inh,JMJD2A Tudor inh,HP1b binding inh
C[C@@H]1COc2cc(N3CCC[C@@H]3CO)ccc2S(=O)(=O)N1,·,·,·,–,·,·
CN(Cc1ccccc1)Cc1c(F)cccc1F,56µM,11µM,–,–,7.1µM,?
C=CCOc1c(Br)cc(CNc2ccc(NC(=O)C(C)C)c(OC)c2)cc1OC,?,–[0.501 µM],–,–,35.5µM,–
O=S1(=O)c2c(F)cccc2O[C@@H](COCc2ccccc2)CN1CCc1ccc(F)cc1,·,·,–,–,–,–
O=C(O)C1CCCCC1C(=O)NC1C2CC3CC(C2)CC1C3 (configuration not stated),–,·,–,–,–,–
CN1CCN(C(=O)CCN2C(=O)/C(=C/c3ccc(F)cc3)SC2=S)CC1,?,71µM,–,–,–,–
COc1ccc(-c2nc3cnc(N4CCOCC4)nc3n(-c3ccccc3)c2=O)cc1,·,–[0.501 µM],–,·,·,·
CN(C)c1ccc(C(=O)NCc2ccc3c(c2)OCO3)cc1,–,–,–,–,–,–
COc1ccc(C)cc1NS(=O)(=O)c1cc(Br)cc2c1N(C(C)=O)C(C)C2 (configuration not stated),–,–,–,·,–,–
CC(=O)Nc1ccc(SCC(=O)c2cc(C)n(-c3ccccc3F)c2C)cc1,44.7µM,?,–,18.9µM,?,–
COc1ccccc1N1CCN(C2CCCN(C(=O)c3ccsc3)C2)CC1 (configuration not stated),·,·,–,–,–,–
CCCCc1n[nH]c(=S)n1Cc1ccccc1,–,?,–,–,3.98µM,–
O=C(O)CCc1nnc2n(Cc3ccc(F)cc3)c(=O)c3ccccc3n12,–,–,–,–,–,–
C[n+]1ccccc1C1CCCC/C1=N\NC(N)=S (configuration not stated),?,16µM,–,?,22µM,?
COc1ccc(C)cc1S(=O)(=O)N1CCN(C/C=C/c2ccccc2)CC1,–,?,–,–,–,–
Cc1cc(C)cc(NC(=O)CCn2c(=S)[nH]c3ccccc3c2=O)c1,–,–,–,–,–,–
O=C(O)c1ccc(Cn2nnc3sc4c(c3c2=O)CCCC4)cc1,79µM,50µM,–,–,–,–
CC1(C)CCC[C@]2(C)[C@H]3Cc4cc(O)ccc4O[C@]3(C)CC[C@@H]12,·,·,–,–,?,–
NS(=O)(=O)c1ccc(Sc2nc3ccccc3s2)c([N+](=O)[O-])c1,–,45µM,–,–,?,–
Cc1cc(Cl)ccc1NNC(=O)c1c(C)noc1C,–,2.82µM,?,?,79.4µM,–
O=C(CSc1nnc(-c2ccc3c(c2)OCO3)n1-c1ccccc1)c1ccccc1,–,–,–,–,–,–
C=C(C)C(=O)OCC(O)COc1ccc(C(C)(C)c2ccc(OCC(O)COC(=O)C(=C)C)cc2)cc1 (configuration not stated),–,–[12.7 µM],–,–,–,–
COc1ccc(N2C(=S)NC3CS(=O)(=O)CC32)cc1 (configuration not stated),–,·,–,–,–,–
CC(C)Cc1nnc(NC(=O)CS(=O)(=O)Cc2ccccc2)s1,–,8.9µM,–,24µM,–,–
CCC(=O)N1c2ccc(S(=O)(=O)CCC(=O)Nc3ccc(Br)c(C)c3)cc2CC1C (configuration not stated),·,14µM,–,·,22µM,–
SMILES,BAZ2B block,G9a inh,VDR inhibitor,PLK1 PBD inh,JMJD2A Tudor inh,HP1b binding inh
N=C(N)Sc1nc(N2CCCCC2)nc(N2CCCCC2)n1,79µM,–[12.7 µM],–,–,–,–
COc1ccc(Cl)cc1NC(=O)c1c(NCc2ccc(C)o2)sc2c1CCCCC2,–,?,–,·,?,–
COc1ccc(-n2ncc(C(=O)N3CCc4ccccc4C3)c2C2CCN(C(=O)OC(C)(C)C)CC2)cc1,–,?,–,·,–,–
CCc1ccc(NC(=O)N(CCN2CCOCC2)Cc2ccc3c(c2)CCCN3CC)cc1,?,32µM,–,–,22µM,28µM
Cc1cccc(S(=O)(=O)NNC(=O)Cc2cccn2C)c1,–,50µM,–,27µM,40µM,–
CCn1c(O)c(C(C#N)=C2N=c3ccccc3=N2)c2ccccc21,–,–,–,–,–,–
COc1ccc(C/C(C)=N/NC(=S)Nc2ccc(C)c(C)c2)cc1,–,28.2µM,–,?,31.6µM,–
O=C(NCCC(=O)N1CCN(S(=O)(=O)c2ccc(Cl)cc2)CC1)Nc1ccccc1,–,50.1µM,–,–,–,–
O=C(CN1CCN(c2nc(-c3ccc(F)cc3)cs2)CC1)Nc1ccc2c(c1)OCO2,?,44.7µM,–,–,–,–
CCCCNC(=O)NS(=O)(=O)c1ccc(N)cc1,·,–,–,·,·,·
Cc1[nH]nc(N)c1N=Nc1ccc(Br)cc1,40µM,·,·,·,·,·
CCn1c(=O)c([N+](=O)[O-])c(Cl)c2ccccc21,–,–,?,2.38µM,–,–
COC(=O)c1sc2nc(N)c(C#N)cc2c1N,–,44.7µM,–,–,–,–
Cc1ccc(NC(=O)c2cccs2)cc1,–,–[12.7 µM],–,–,–,–
Oc1ccc(-c2ccccc2)cc1CN1CCCCCC1,–,–[2.33 µM],–,–,–,–
Cn1c(SCc2ccccc2)nccc1=O,·,·,–,–,–,–
O=C(CSc1nnc2ccccn12)c1ccc2c(c1)OCCO2,–,39.8µM,–,–,–,–
COc1ccc(O[C@H]2C=C[C@@H](c3ccccc3)O[C@@H]2CO/N=C(\C)CCN2CCc3nc(-c4ccccc4)c(-c4ccccc4)cc3C2)cc1,–,32µM,·,·,·,·
COc1cc(C(=O)OCC(=O)c2cc(C)n(C)c2C)cc(OC)c1OC,–,–,?,17µM,32µM,?
Cc1cc(N)ccc1-n1c(C)ccc1C,–,14µM,?,–,?,–
COc1ccccc1-c1c(C)nn2c(N3CCN(c4ccc(F)cc4)CC3)cc(C)nc12,–,–,–,·,–,–
Nc1n[nH]c(S(=O)(=O)CCCc2ccccc2)n1,–,50µM,–,–,–[11.4 µM],–
Cc1cc(NC(=O)C23CC4CC(C2)CC(n2cnc([N+](=O)[O-])n2)(C4)C3)no1,–,–,–,–,–,?
CCN(Cc1ccncc1)Cc1ccc(OC)c(OC)c1,?,·,–,–,25µM,?
S=C(Nc1ccc(Oc2ccccc2)cc1)N(CCCN1CCOCC1)Cc1ccccn1,?,32µM,–,?,–,–
SMILES,BAZ2B block,G9a inh,VDR inhibitor,PLK1 PBD inh,JMJD2A Tudor inh,HP1b binding inh
O=C(NCc1ccccc1)N1CCN(c2ccc(Cl)c(Cl)c2)CC1,–,–,–,–,–,–
Cc1ccccc1-c1cncnc1Nc1ccc(F)cc1,·,·,–,·,·,·
Cc1ccccc1NC(=S)NCCSc1ccc(Cl)cc1,?,–,–,–,89µM,–
CCCN(CCO)Cc1cccc(Br)c1,50.1µM,?,–,–,4.47µM,?
CCOc1ccc(N2C(=O)S/C(=C\c3ccc(O)c(OC)c3)C2=O)cc1,–,–,?,–,–,–
O=C(CSc1n[nH]c(-c2cccnc2)n1)OC1CCCCC1,–,–,?,11.9µM,22.4µM,–

# Source: PubChem (National Center for Advancing Translational Sciences (NCATS))
